The nature of assay [1]: qHTS assay to identify small molecule agonists of the hypoxia (HIF-1) signaling pathway - cell viability counter screen (AID 1224844; calls by dose curve; further: nearly all actives have a fitted effect of over 50% in size). A digest of the protocol:
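HRE-bla ME-180; 0.5% dFBS; cpd 17 h, 37C, 5% CO2; CellTiter-Glo lum., 30 min RT, post-FRET read, same wells.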
(qHTS replaces the single test concentration by a dilution series.)

A short description of assay [2]: qHTS assay to identify small molecule agonists of H2AX (AID 1224845; active means well fitted activation curve with a large enough effect in the signal ratio in the repeat runs, not every such curve was filed as active; the % refers to the signal ratio). A digest of the protocol: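 Phospho-H2AX Ser139 measured by HTRF (ex 320 nm; em 665 and 620 nm) after 24 hr antibody incubation. Compounds, 15 concentrations, 0.76% DMSO, were applied to CHO-K1 cells for 3hr at 37C before lysis.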
Assay [3] in a line: qHTS assay to identify small molecule agonists of H2AX - cell viability counter screen (AID 1224847; calls by dose curve; further: nearly all actives have a fitted effect of over 30% in size; further: potency means the concentration at half of the fitted maximal effect;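 on activity change, negative = cytotoxicity: wild-type CHO-K1 cells; top concentration of the series differs between compounds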). A digest of the protocol:
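Counter-screen for viability: CellTiter-Glo ATP luminescence read after 3 h compound treatment (15-point titration, 0.76% DMSO final) of CHO-K1 cells at 37C, with 30 min room-temperature reagent incubation.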

The nature of assay [4]: qHTS assay to identify small molecule antagonists of the estrogen related receptor (ERR) signaling pathway from Tox21 library (AID 1224848). Further: nearly all actives have a fitted effect of over 50% in size. A digest of the protocol: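 ERR cell line, 2,000 cells/well. 6 h settle, then compound (DMSO) added; 18 h at 37 C; ONE-Glo luminescence after 30 min RT.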
Assay [5] can be described thus: qHTS assay to identify small molecule agonists of the estrogen related receptor (ERR) signaling pathway from Tox21 library (AID 1224849; calls by dose curve; further: nearly all actives have a fitted effect of over 15% in size). Conditions: ERR reporter cell line, ONE-Glo luciferase, 18 h; at 92.4 µM (top of the series) unless noted. A digest of the protocol:
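Tox21 compounds tested for ERR agonism in an NTP reporter cell line: 18 h treatment at 37 C, then ONE-Glo luminescence.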

The nature of assay [6]: qHTS RealTime-Glo MT Cell Viability Assay in HepG2 cells - 24 hour (AID 1224867). Further: nearly all actives have a fitted effect of over 50% in size. A digest of the protocol:
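Real-time, nonlytic viability: 600 HepG2 cells/well mixed with NanoLuc enzyme plus prosubstrate; 5 h settle, compound (DMSO) added by pintool; luminescence monitored over 40 h at 37 C.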

Assay [7] in a line: qHTS RealTime-Glo MT Cell Viability Assay in HEK293 cells - 32 hour (AID 1224868). Further: top concentration of the series differs between compounds; nearly all actives have a fitted effect of over 50% in size. A digest of the protocol: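 Cells + reagent dispensed (600 cells/well, HEK293) → 5 h at 37 C/5% CO2 → 23 nL compound in DMSO pinned → 40 h at 37 C → luminescence read at 0, 8, 16, 24, 32, 40 h.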
A short description of assay [8]: A CellTox Green Cytotoxicity Assay to monitor cytotoxicity in HEK293 cells - 0 hour (AID 1224869). Further: nearly all actives have a fitted effect of over 50% in size. A digest of the protocol:
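Tox21 screen in HEK293: membrane-impermeant cyanine dye fluoresces on binding dead-cell DNA; compound pinned 5 h post-seeding, plates held at 37 C, signal read repeatedly through 40 h.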

Assay [9] can be described thus: qHTS RealTime-Glo MT Cell Viability Assay in HepG2 cells - 40 hour (AID 1224870). Further: nearly all actives have a fitted effect of over 50% in size. A digest of the protocol:
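Real-time viability: cells seeded at 600 per well together with NanoLuc and cell-permeant prosubstrate, compounds added after 5 h incubation. Luminescence tracked at 0, 8, 16, 24, 32 and 40 h of exposure.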

Assay [10] is described as follows: qHTS assay to identify small molecule agonists of the hypoxia (HIF-1) signaling pathway (AID 1224846; active means well fitted activation curve with a large enough effect in the signal ratio in the repeat runs, not every such curve was filed as active; the % refers to the signal ratio). A digest of the protocol:
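Reporter induction in HRE-bla ME-180 cells is taken as agonism: cells sit 5 hrs after plating, receive compounds or DMSO only, incubate 17 hrs at 37C under 5% CO2, and are loaded with CCF4-AM for beta-lactamase FRET measurement.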

Inconclusive results are not listed. More than one record can exist for a structure, and the calls need not agree. Calls of active or inactive are those of the source. Unless noted, the call rests on the fitted dose curve; in most records, active means well fitted curve in the direction sought with a large enough effect in the repeat runs; inconclusive means weak or mixed curves; inactive means no such curve, though single readings can be large; an effect the other way counts as inactive or inconclusive.

The text below walks through data of PubChem BioAssay (Tox21).
On the % scale 0 is the no-effect control and ±100 the full control effect.

As to `O=c1[nH]oc2c1CCNC2`, the Potency entry in [1], in [3], in assay [4], in [6], in assay [7] and in assay [9] was “inactive” in each case. In addition, the compound was classed as inactive in assay [2] and in assay [8]. Further, in assay [5], the activity change, positive = activation was 0.599% [at 42.5 µM] (inactive).
For `COC(=O)c1ccc(CBr)cc1`, the Potency result in assay [1], in [3], in assay [7] and in assay [9] was “inactive” each time. Moreover, the outcome in assay [2], in [10] and in [8] was inactive.
As for `[P]#[In]`, the Potency entry in assay [1], in assay [4], in [7] and in [9] was “inactive” throughout. In addition, the compound was classed as inactive in assay [2] and in [10]. Further, the activity change, positive = activation in assay [5] is 3.59% (inactive).
On to `ClC1=C(Cl)C2(Cl)C(CBr)CC1(Cl)C2(Cl)Cl` (stereo unspecified), for which the Potency result in assay [1], in assay [6] and in assay [9] was “inactive” each time. Further, the compound was called inactive in [2] and in assay [10]. Also, the Potency in assay [3] was 113 µM (active) and inactive.
Take `NC1(c2ccccc2)CCCCC1`: the Potency entry in assay [1], in assay [3] and in [7] was “inactive” in each case. Also, the call in [2], in assay [10] and in [8] was inactive.
`CC(C)C(C)(N)C#N` (stereo unspecified): the Potency result in [1], in assay [3], in assay [7] and in assay [9] was “inactive” throughout. For the same compound, the outcome in [2], in assay [10] and in [8] was inactive.
As for `CCOC(=O)NC(C)(C)Cc1ccc(Cl)cc1`, the Potency entry in [1], in assay [3] and in assay [7] was “inactive” throughout. For the same compound, the call in [2], in assay [10] and in assay [8] was inactive.
For the compound `COC1=CC(=O)O[C@@H](/C=C/c2ccccc2)C1`, the Potency result in [1], in assay [3], in [4], in [6] and in assay [7] was “inactive” throughout. In addition, the call in assay [2] and in [8] was inactive. Moreover, the activity change, positive = activation in assay [5] was 12.9% (inactive).
As for `C=CCCC#N`, the Potency entry in assay [1], in [3], in assay [7] and in assay [9] was “inactive” each time. Moreover, the result in assay [2], in assay [10] and in assay [8] was inactive.
With `CCc1cc(OC)c(C[C@H](C)N)cc1OC`, the Potency result in assay [1], in assay [3], in assay [6] and in assay [9] was “inactive” each time. The compound was called inactive in assay [2] and in assay [10].
For `CCCCCCCCSC(=O)Oc1cc(Cl)nnc1-c1ccccc1`, the Potency result in [1], in assay [6] and in assay [7] was “inactive” each time. The compound was called inactive in assay [2], in assay [10] and in [8].
For the compound `NCCOS(=O)(=O)O`, the Potency entry in assay [1], in [3], in assay [7] and in assay [9] was “inactive” throughout. Moreover, the compound was classed as inactive in [2] and in [10].
As to `C=C(Cl)CCl`, the Potency result in [1], in assay [3], in assay [7] and in assay [9] was “inactive” each time. Further, the compound was called inactive in [2] and in assay [10].
As to `CC(C)N(Cc1ccccc1)C(=O)C(C)(C)C`, the Potency entry in [1], in assay [6], in assay [7] and in [9] was “inactive” throughout. In addition, the call in [2] and in assay [10] was inactive.
With `CCN1CCCC1CNC(=O)C(O)(c1ccccc1)c1ccccc1` (stereo unspecified), the Potency entry in assay [1], in assay [3], in assay [6] and in assay [9] was “inactive” in each case. In addition, the compound was called inactive in [2], in assay [10] and in assay [8].
In the case of `C=C1CC[C@@]2(O)[C@H]3Cc4ccc(O)c5c4[C@@]2(CCN3CC2CC2)[C@H]1O5`, the Potency result in assay [1], in assay [3], in assay [4], in assay [6], in assay [7] and in assay [9] was “inactive” throughout. Moreover, the outcome in assay [2] and in [8] was inactive. Moreover, the activity change, positive = activation in assay [5] is 8.21% [at 42.5 µM] (inactive).
With `C/C=C/CC#N`, the Potency entry in [1], in [3], in assay [7] and in assay [9] was “inactive” throughout. The result in assay [2], in assay [10] and in assay [8] was inactive.
In the case of `Clc1cc2c(cc1Cl)Oc1cc(Cl)c(Cl)cc1O2`, the activity change, negative = cytotoxicity in [1] was -17.7% [at 0.29 µM] (inactive); in assay [3], -1.16% [at 0.582 µM] (inactive); in assay [6], -2.29% [at 0.29 µM] (inactive). Moreover, the activation (H2AX phosphorylation) in assay [2] was -2.07% [at 0.582 µM] (inactive). Further, the activation in [10] was -1.24% [at 0.291 µM] (inactive). Also, in assay [8], the cytotoxicity is -18% [at 0.29 µM] (inactive). The activity change, negative = cytotoxic in assay [9] is -10.5% [at 0.29 µM] (inactive).
Regarding `CC(O)CCl` (stereo unspecified), the Potency entry in assay [1], in [3], in [6] and in assay [9] was “inactive” throughout. Besides, the call in [2], in assay [10] and in [8] was inactive.
Turning to `CCOC(=O)Nc1cccc(OC(=O)Nc2ccccc2)c1`, the Potency result in assay [1], in assay [3], in [7] and in [9] was “inactive” in each case. Besides, the outcome in assay [2], in assay [10] and in [8] was inactive.
For `CN(C)C(=O)Oc1cc(OC(=O)N(C)C)cc(C(O)CNC(C)(C)C)c1` (stereo unspecified), the Potency result in assay [1], in assay [3], in assay [4], in assay [7] and in assay [9] was “inactive” throughout. The call in [2] and in assay [8] was inactive. In assay [5], the activity change, positive = activation was 0.805% [at 42.5 µM] (inactive).
As to `C1CN2CCC1CC2`, the Potency entry in [1], in assay [3], in assay [6] and in [7] was “inactive” throughout. The compound was classed as inactive in assay [10] and in assay [8].
